In PubChem BioAssay (NCI):
The panel holds about 83,000 compounds, 20% with a hit somewhere; the sample as a whole holds those more often.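 Cell lines were cultured in 96-well plates, exposed to a single compound concentration, and assessed for percent growth 48 hours later.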 Unmarked numbers belong to inactive results. Calls of active or inactive are those of the source. How the source made its calls: active means growth percent below 10; inactive means the rest.

What follows are molecules tested on HL-60(TB) leukemia (assay: NCI-60 one-dose screen, 48 h (100 = growth as untreated, 0 = no growth, -100 = all killed)). Settings: 10 µM unless noted.

| SMILES | growth |
| --- | --- |
| CC(C)(C)c1cc(/C=N\NC(=O)/C=C/C=C/c2ccc3c(c2)OCO3)c(O)c(C(C)(C)C)c1 | 84.1% |
| ICCC(c1ccccc1)(c1ccccc1)c1ccccc1 | 43.4% |
| COc1cccc(-c2nc3sccn3c2-c2ccnc(NCCNC(=O)c3ccccc3)n2)c1 | 94.2% |
| CCCCCN1C=C/C(=C\C(=O)N(C)c2ccc(OC(F)(F)F)cc2)c2ccccc21 | 111% |
| COc1ccc(/C=C/C(=O)c2cc3c(N)c(C(=O)Nc4ccccc4)sc3nc2C)cc1 | 2.92% (active) |
| N=C(N)c1ccc(S(N)(=O)=O)cc1 | 94.9% |
| Nc1c(C(=O)Nc2ccccc2F)sc2nc3c(cc12)CCCC3 | 15.5% |
| COc1cc(-c2nc3sccn3c2-c2ccnc(NCCNS(=O)(=O)c3ccccc3)n2)ccc1F | 60.2% |
| COc1ccc(/C=C(\C#N)n2nnc3ccccc32)cc1 | -13% (active) |
| CCCCN1CCN(c2ccc3nc(-c4ccc5nc(-c6ccc(OC)c(OC)c6)[nH]c5c4)[nH]c3c2)CC1 | -25.1% (active) |
| COc1cc2c(cc1OCCCOc1cc3c(cc1OC)C(=O)N1CCC[C@H]1C=N3)C=CC(C)(C)O2 | 102% |
| ClCc1c(Cl)c(Cl)c(Cl)c(CCl)c1Cl | 80.4% |
| COc1ccc2oc(=O)cc(CN3C(=O)S/C(=C\c4ccc(Cl)cc4)C3=O)c2c1 | 89.5% |
| COCCOCCOCc1n(Cc2ccc3ccccc3n2)c2ccccc2[n+]1Cc1ccc2ccccc2n1 | -42.9% (active) |
| Ic1ccc(SSc2ccc(I)cc2)cc1 | 80.4% |
| CCCCCCCCCCCCCCCCCCNC(=O)[C@H]1CSC(c2ccc(OC)cc2O)N1 (stereo not given in full) | 34.4% |
| Cc1cc(C(O)CN(C)C)cc2c1ccc1cc(C(C)C)ccc12 (stereo not given) | -52.8% (active) |
| COc1cc2c(-c3cc4c(cc3CNCCc3ccc5c(c3)OCO5)OCO4)cccc2c(OC)c1O | 71.3% |
| Cc1cc(N/N=C/c2nc(-c3ccc(Br)cc3)oc2C)c2cc(Cl)ccc2n1 | -0.0323% (active) |
| O=C(CSc1nnc(Nc2ccccc2)s1)NCCc1ccc(F)cc1 | 110% |

| SMILES | growth |
| --- | --- |
| COC1=C(OC)C(=O)C(SC/C=C(\C)CCCC(C)CCCC(C)CCCC(C)C)=CC1=O (stereo not given) | -36.3% (active) |
| Cc1ccccc1C(=O)c1ccccc1C(=O)O | 106% |
| CCc1nc(N)nc(N)c1C#CC(C)c1ccc(-c2ccncc2)cc1Cl (stereo not given) | -19.9% (active) |
| O=C(Nc1ccc(Cl)cc1)N1CCN(c2ccc3nncn3n2)CC1 | -65.2% (active) |
| O=C1/C(=C\c2ccc(Br)cc2)CN(C(=O)c2ccccc2F)C/C1=C\c1ccc(Br)cc1 | 33.6% |
| COc1cc(C(=O)c2c(N)ncn2-c2ccccc2)cc(OC)c1OC | 77.5% |
| Nc1c(C(=O)Nc2cccc(Cl)c2)sc2ncc(Cl)cc12 | 88.7% |
| CCN(CC)/C([O-])=c1\cccc\c1=C1\N=C(c2ccccc2)N=C1[n+]1ccc(-c2ccccc2)cc1 | 92.2% |
| CN1CCN(Cc2ccc(NC(=O)c3cncc(C#Cc4cncc5ncccc45)c3)cc2C(F)(F)F)CC1 | -3.29% (active) |
| COc1cccc(-c2cc(-c3ccc(Nc4nc(Nc5ccc(Cl)cc5)nc(Nc5ccc(Cl)cc5)n4)cc3)nc(N)c2C#N)c1 | 24.5% |
| COc1ccc(-c2noc(C(=O)O)c2-c2cc(OC)c(OC)c(OC)c2)cc1 | -38.5% (active) |
| CC(C)C1=C[C@@]23CC[C@@H]4[C@](C)(CCC[C@@]4(C)C(=O)N4CCCNCC4)[C@H]2C[C@@H]1[C@H]1C(=O)CCC(=O)[C@H]13 | 100% |
| Cc1cc(N(CCCNc2ccnc3cc(Cl)ccc23)Cc2ccc3c(c2)OCO3)nc(N2CCCCC2)n1 | -68.4% (active) |
| CCN(CC)CCOc1ccc2c(-c3ccccc3)c(-c3ccc(OC)cc3)c(=O)oc2c1 | 48.8% |
| CCOC(=O)Cn1c(-c2nonc2NC(=O)c2ccccc2F)nc2ccccc21 | 35.1% |
| CCCCCN(CCCCC)CC(O)c1cc(C)c2ccc3cc(C(C)C)ccc3c2c1 (stereo not given) | -29.6% (active) |
| CNC(=O)Nc1ccc(-c2ccc3ncnc(Nc4cccc(Cl)c4)c3c2)cc1 | 76.2% |
| COc1cc(C)ccc1C(=O)c1ccc(C)cc1OC | 8.59% (active) |
| COc1cc(C(=O)/C=C/c2ccc3nc(-c4cc(F)cc(F)c4)sc3c2)cc(OC)c1OC | 60.1% |
| CSc1nc(NCCN2CCOCC2)c(C#N)c(-c2cccc([N+](=O)[O-])c2)n1 | 100% |
